KLF5 inhibitor: kruppel-like factor 5 inhibition. DLD-1 KLF5 promoter-luciferase reporter, luminescence. inhibition, % at 5 µM. actives 0.23% (n = 290,000);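 active means inhibition above a per-plate limit of that plate's mean compound inhibition plus 3 SD, cut at about 60% in these data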;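 further: 0% = DMSO wells and 100% = LY294002 at 200 µM; higher means less KLF5 promoter-driven luciferase light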
Gli-Sufu antag: blocks Gli-Sufu signaling in a luciferase reporter. Sufu-KO-LIGHT fibroblasts, Gli luciferase reporter luminescence. inhibition, % at 5 µM. actives 0.74% (n = 340,000);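 active means inhibition above about 55%, limit read from the data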;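 further: 0% = DMSO-treated cells and 100% = wells with medium but no cells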
Jurkat NFkB inh: lowers PMA/ionomycin-induced NF-kB signal in Jurkat cells | inhibition, % at 4 µM | actives 0.53% (n = 330,000) | PMA/ionomycin-induced NF-kB luciferase reporter, luminescence; in the data active means inhibition above about 50%
697 NFkB inh: lowers PMA/ionomycin-induced NF-kB signal in 697 B cells; AID 435022; 697 B-cell NF-kB luciferase reporter, 16 h; actives 0.33% (n = 330,000); inhibition, % at 4 µM; in the data active means inhibition above about 35%
aSyn 5UTR inh: MLPCN primary screen, SNCA 5' untranslated region. alpha-synuclein 5'UTR reporter, inhibitor activity. inhibition, % (tested at 7.5 µM). actives 0.82% (n = 300,000); in the data active means inhibition above about 60%;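 further: H4 neuroglioblastoma cells stably carrying SNCA 5'UTR luciferase fusion; 0% = DMSO wells and 100% = positive control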
Mdm2 MdmX PPI: disrupts the human Mdm2-MdmX interaction | O15151+Q00987 | SaOS-2 split-luciferase Mdm2/MdmX complementation, luminescence | AID 485346 | actives 3% (n = 330,000) | inhibition, % at 8 µM;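 active means inhibition of at least 50% at 8 µM in the primary screen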
Target sequence (O15151 whole entry, looked up): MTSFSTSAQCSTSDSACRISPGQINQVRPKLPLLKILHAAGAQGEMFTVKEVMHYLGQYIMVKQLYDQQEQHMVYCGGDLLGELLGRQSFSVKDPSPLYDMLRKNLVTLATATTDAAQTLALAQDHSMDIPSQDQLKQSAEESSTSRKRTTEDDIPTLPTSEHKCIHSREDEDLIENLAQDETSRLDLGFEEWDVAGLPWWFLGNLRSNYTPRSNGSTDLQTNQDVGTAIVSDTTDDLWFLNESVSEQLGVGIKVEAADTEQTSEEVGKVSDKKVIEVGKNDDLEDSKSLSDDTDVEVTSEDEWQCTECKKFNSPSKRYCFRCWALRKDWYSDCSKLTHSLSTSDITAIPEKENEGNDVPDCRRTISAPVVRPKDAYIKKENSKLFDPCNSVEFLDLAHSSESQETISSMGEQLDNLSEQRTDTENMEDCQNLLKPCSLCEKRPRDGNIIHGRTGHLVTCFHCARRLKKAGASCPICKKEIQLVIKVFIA
Target sequence (Q00987 whole entry, looked up): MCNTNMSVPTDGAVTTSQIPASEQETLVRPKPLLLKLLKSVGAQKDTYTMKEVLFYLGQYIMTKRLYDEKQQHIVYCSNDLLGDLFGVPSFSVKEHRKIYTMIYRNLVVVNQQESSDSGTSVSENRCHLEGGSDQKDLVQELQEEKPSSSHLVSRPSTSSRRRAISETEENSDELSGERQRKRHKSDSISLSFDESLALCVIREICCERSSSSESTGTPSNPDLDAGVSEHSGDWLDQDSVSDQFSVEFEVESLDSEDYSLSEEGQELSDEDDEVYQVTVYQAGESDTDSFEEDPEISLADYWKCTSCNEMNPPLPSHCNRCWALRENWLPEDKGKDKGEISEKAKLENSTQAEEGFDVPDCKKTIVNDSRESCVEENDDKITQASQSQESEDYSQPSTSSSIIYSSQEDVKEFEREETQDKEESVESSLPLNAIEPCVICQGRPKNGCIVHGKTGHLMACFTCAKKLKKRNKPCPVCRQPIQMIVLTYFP
Gli-Sufu confirm: Gli-SUFU antagonism confirmation, single concentration. shares compounds with Gli-Sufu antag. Sufu-KO-LIGHT cells, Gli luciferase reporter, luminescence. inhibition, % at 5 µM. actives 40% (n = 2,500). AID 602428;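 active means mean inhibition at 5 µM reaching about 45%, limit read from the data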;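 further: plate controls were DMSO-treated cells for no effect and wells lacking cells for full effect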
Gli cytotox: counter-screen for Gli-SUFU antagonists: cytotoxicity. shares compounds with Gli-Sufu antag. Sufu-KO-LIGHT cells cytotoxicity, ATP luminescence. cytotoxicity, % at 5 µM. actives 32% (n = 2,500). AID 651994;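 active means mean cytotoxicity at 5 µM above about 25%, limit read from the data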;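 further: cells exposed to compound overnight for roughly 16 to 18 hours; plate controls were DMSO wells with cells for no effect and medium without cells for full effect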
Wnt3a cs: counter-screen for Gli-SUFU antagonists: Wnt3a reporter inhibition | shares compounds with Gli-Sufu antag | Wnt-LIGHT cells, Wnt3a-driven luciferase reporter, luminescence | inhibition, % at 6.25 µM | actives 20% (n = 2,500) | AID 651995;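 active means mean inhibition above about 25%, limit read from the data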
The depositor's hits bear a star; · = not tested or not shown. Hits are enriched below; roughly 4.1% of the tested compounds scored in any of these assays.

SMILES	KLF5 inhibitor	Gli-Sufu antag	Jurkat NFkB inh	697 NFkB inh	aSyn 5UTR inh	Mdm2 MdmX PPI	Gli-Sufu confirm	Gli cytotox	Wnt3a cs
CC1(C)CC(NNCCC#N)=CC(=[N+]2CCCC2)C1	-20	5	-5	3	-25	15	·	·	·
COc1ccc(CCc2nnc(NS(C)(=O)=O)s2)cc1	-6	5	-7	8	-3	-37	·	·	·
Cc1cc(-c2nnc3n2N=C(c2ccccc2)CS3)n[nH]1	-1	6	1	30	13	26	·	·	·
CCC1([N+](=O)[O-])COC(C=Cc2ccccc2)OC1 (centres undefined)	·	-10	·	·	·	·	·	·	·
CC(C)(C)c1ccc(C(=O)N/C(N)=N/c2nc3ccccc3o2)cc1	8	5	10	-24	-24	18	·	·	·
COc1ccc2[nH]c(=O)c(CN(Cc3ccco3)C(=O)c3ccccc3)cc2c1	-14	95*	8	6	2	11	26	3	-15
CCCN=C(C)c1c(-c2ccccc2)[nH]n(-c2nc3ccccc3s2)c1=O	-7	-5	-7	-17	1	30	·	·	·
O=Cc1cc2ccccc2nc1SCCCF	-2	-9	18	20	-13	25	·	·	·
COc1ccc(S(=O)(=O)NCC2CCCO2)cc1NC(=O)c1ccccc1F (centres undefined)	6	-1	11	7	17	14	·	·	·
O=C(O)/C=C/C(=O)Nc1ccc(OC(F)(F)F)cc1Br	-5	5	14	8	-6	-7	·	·	·
COc1ccc(CNC(=O)C2CCN(S(=O)(=O)N3CCC4(CC3)OCCO4)CC2)c(OC)c1	-14	99*	-19	-25	5	-3	3	-12	-23
CCc1ccc(CN2CCC(Oc3ccc(C(=O)N4CCCC4)cc3)CC2)cc1	-29	22	8	-45	-6	5	·	·	·
Cc1ccc(-c2nnn(CC(=O)N(c3ccc(F)cc3)C(C(=O)NC3CCCC3)c3ccncc3)n2)o1 (centres undefined)	-14	-26	-18	-4	6	17	·	·	·
C=CC[C@]12CCc3sccc3C1N(c1ccc(C(=O)OCC)cc1)C2=O (some centres undefined)	·	4	15	-20	·	10	·	·	·
CC(=O)NC(c1ccco1)c1cc(Cl)c2ccc(Cl)nc2c1O (centres undefined)	·	-15	7	-4	·	15	·	·	·
CSc1ccccc1-c1nnc(-c2ccc(C)cc2)o1	-16	-75	-102	-102	-106	-112	·	·	·
CCc1nc2ccc(C(=O)NCCCN3CCN(c4ccccc4F)CC3)cc2nc1CC	-11	55	-2	5	2	11	18	27*	-42
N#Cc1ccc(OCC(=O)OCC(=O)Nc2sccc2C(N)=O)cc1	·	53	1	19	·	-22	14	30*	3
CCC(C)(C)c1ccc(Oc2ccc(N)cc2)cc1	51	74*	·	·	127*	·	83*	31*	105*
COc1cc2ncnc(NCCc3ccccc3)c2cc1OC	-17	60*	24	9	12	38	32	-1	-27
O=[N+]([O-])c1cc(Oc2cccnc2)cc([N+](=O)[O-])c1	-18	-5	9	5	13	-22	·	·	·
Cc1ccc(OCCn2ccnc2)c(C)c1	-8	-3	-13	2	-6	11	·	·	·
C=CCOc1ccc(CNc2ccc3[nH]c(=O)[nH]c3c2)cc1	-3	0	16	3	-19	15	·	·	·
O=C(NCCSc1ccccc1)c1ccccc1	-183	-91	-145	-219	-191	-215	·	·	·

Screens as filed in PubChem.
